Data taken from PubChem BioAssay AID493066 (National Center for Advancing Translational Sciences (NCATS), 2011).
Inconclusive results are not listed. The source made the active and inactive calls. Calls follow the shape of the dose curve; as a rule, active = well fitted cell-killing curve with a large enough effect; inconclusive = small, poorly fitted or top-dose-only effect; inactive = flat fitted curve, though single readings scatter.

Assay: HBEC Cell Viability Secondary Assay for qHTS Assay for Epigenetic Modulators
Details: HBEC normal bronchial cells viability, ATP luminescence, 72 h
From the text: NIH Molecular Libraries Screening Centers Network [MLSCN] NIH Chemical Genomics Center [NCGC] MLSCN Grant: 1 X01 MH079860-01 Assay Provider: Elisabeth D. Martinez, University of Texas SW Medical Center NCGC Assay Overview: This secondary assay characterizes selected actives identified in the qHTS of the Locus Derepression (LDR) assay (PubChem AID 1865). The LDR assay detects the derepression of a GFP reporter that is stably integrated in a region of the genome of murine c127i mammary cells that is presumably silenced. Compounds that cause derepression of the locus to express GFP are identified by enumerating GFP positive cells using a laser-scanning microplate cytometer. […] Cell viability was measured using a luminescence-based detection reagent that measures cellular ATP levels.
NCGC Assay Protocol Summary HBEC cells were seeded at 125 cells/5 uL/well in white, solid bottom, 1536 well plates (Greiner). […] Plates were incubated 72 hours at 37deg C and 5% CO2, then 3.5 uL/well CellTiter-Glo(R) (Promega) detection reagent was added, plates were incubated at ambient temperature for 10 minutes and luminescence was measured by a ViewLux (Perkin Elmer) reader. […] A quantitative high-throughput screen identifies potential epigenetic modulators of gene expression. […] A quantitative high-throughput screen identifies potential epigenetic modulators of gene expression. […]

Row | Compound | Potency
1 | COc1ccc(OC)c(N2C(=O)NC(=O)/C(=C\c3ccc([N+](=O)[O-])s3)C2=O)c1 | 28.1 µM (active)
2 | O=C1NC(=O)N(CCc2ccc(F)cc2)C(=O)/C1=C/C=C/c1ccccc1 | 7.91 µM (active)
